Our source for the composite z-score and z-score values is PubChem BioAssay.

Active and inactive are the calls of the source. Unless noted, how the calls were made is not given here.

In assay [1] the test system is Wnt5a (protein binding on small-molecule microarray). The experiment in a line: small molecules binding Wnt5a protein – biophysical, small-molecule microarray, 635/667 nm fluorescence, primary screen (AID 1142).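 Further: fluorescence read at 667 nm with signal to noise per printed feature.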 To be noted: 635 nm fluorescence, higher = more signal.
Assay [2] in a line: ATP-based viability of Huh7 replicon cells – cell-based, CellTiter-Glo luminescence, basal, 48 h, cytotoxicity control for HCV replication inhibitor project, primary screen (AID 1143).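 Further: Huh7 hepatoma cells carrying a hepatitis C replication reporter with no stimulus; test concentration not given here.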 To be noted: higher = more signal, called active from +8 up or from −8 down.
Assay [3] is described as follows: Pseudomonas biofilm growth suppression – PAO1 strain, BacTiter-Glo luminescence, LB-PBS, primary screen (AID 1144). To be noted: P. aeruginosa PAO1 biofilm, 12 h, higher = more signal.
Assay [4] can be described thus: basal CRE-LacZ reporter activity in PC12 – cell-based, unstimulated, primary screen (AID 1145). To be noted: no forskolin, luminescence, 4.5 h, higher = more signal, called active from +8 up or from −8 down.
Assay [5] in a line: forskolin-driven CRE-LacZ activity in PC12 – cell-based, CRE-LacZ reporter, forskolin-stimulated, primary screen (AID 1146).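 Further: PC12 cells with 6xCRE LacZ reporter stimulated by forskolin 10 µM; beta-galactosidase reporter signal reflecting CREB driven transcription.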 As to conditions: luminescence, 4.5 h, higher = more signal, called active from +8 up or from −8 down.
In assay [6] the target is Streptavidin (Streptomyces avidinii) (UniProt P22629). The experiment in a line: compounds binding control protein streptavidin – biophysical, small-molecule microarray, 635/667 nm fluorescence, artefact control for SMM compound annotation, primary screen (AID 1147).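 Further: signal reflects streptavidin binding to arrayed compounds as a control protein.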 As to conditions: higher = more signal.
A short description of assay [7]: probe aInhba binding on compound microarray – biochemical, small-molecule microarray, 635/667 nm fluorescence, primary screen (AID 1148).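 Further: score merges 667nm spot fluorescence with signal-to-noise for antibody binding to printed compounds.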 To be noted: higher = more signal.
Assay [8] has as its target Torsin-1A (Homo sapiens) (UniProt O14656). Nature of the assay: TOR1A wild-type binding on microarray – cell lysate, small-molecule microarray, lysate, 635/667 nm, primary screen (AID 1149). As to conditions: COS7 hTOR1A-WT lysate, 635 nm fluorescence, higher = more signal.
The target is the same in assay [9]. Nature of the assay: torsin A mutant lysate binding on microarrays – cell lysate, small-molecule microarray, COS7 lysate, 635/667 nm fluorescence, primary screen (AID 1150).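 Further: score pools 667 nm emission and signal to noise measuring lysate protein binding.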 To be noted: COS7 hTOR1A mutant lysate, 635 nm fluorescence, higher = more signal.
Assay [10] deals with Sonic hedgehog protein (Shh). Nature of the assay: Sonic hedgehog microarray binding compounds – biochemical, small-molecule microarray, 635/667 nm fluorescence, primary screen (AID 1151).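 Further: Shh protein binding to compounds spotted on small-molecule microarray slides; score combines spot fluorescence intensity with signal-to-noise across triplicate slides.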 As to conditions: 635 nm fluorescence, higher = more signal.
The nature of assay [11]: optical density shifts of acrAB sulA E. coli – strain DRC41, OD650, 48 h, E. coli filamentation inducer project, primary screen (AID 1152).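 Further: E. coli MC1000 strain DRC41 lacking acrAB efflux pump and sulA.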 As to conditions: higher = more signal, called active from +8 up or from −8 down.
Assay [12] in a line: probe aLefty1 binding on compound microarray – biochemical, small-molecule microarray, 635/667 nm fluorescence, primary screen (AID 1153).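 Further: score merges spot fluorescence with signal-to-noise ratio from the scanned slide images.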 To be noted: higher = more signal.
The nature of assay [13]: plasmodial surface anion channel blockers, osmotic lysis – cell-based, P. falciparum Indochina, OD700, 1 h, primary screen (AID 1154). As to conditions: P. falciparum Indochina infected RBC osmotic lysis, higher = more signal, called active from +8 up or from −8 down.
Assay [14] in a line: plasmodial surface anion channel blockers, osmotic lysis – cell-based, P. falciparum Indochina, OD700, 2 h, primary screen (AID 1155).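 Further: lysis reports solute entry through the parasite surface anion channel PSAC.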 To be noted: P. falciparum Indochina infected erythrocytes, higher = more signal, called active from +8 up or from −8 down.
Assay [15] can be described thus: changes in parasitized red cell lysis, either direction – P. falciparum Indochina, OD700, 3 h, PSAC antagonist project, primary screen (AID 1156). As to conditions: P. falciparum-infected erythrocytes, osmotic lysis, higher = more signal, called active from +8 up or from −8 down.
The nature of assay [16]: plasmodial surface anion channel blockers, osmotic lysis – cell-based, P. falciparum Indochina, OD700, 18 h, primary screen (AID 1157). As to conditions: P. falciparum Indochina infected erythrocytes, osmotic lysis OD700, 18 h; higher = more signal, called active from +8 up or from −8 down.
Assay [17] is described as follows: S6 kinase pathway phospho-S6 level changes – cell-based, A549, cytoblot, luminescence, serum-stimulated, primary screen (AID 1158).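 Further: serum-stimulated A549 lung adenocarcinoma cells; signal is phosphorylated S6 detected by cytoblot immunostaining with HRP secondary.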 As to conditions: 5 h, higher = more signal.
Assay [18] concerns the target NADPH oxidase 2 (Homo sapiens) (UniProt P04839). The experiment in a line: compounds shifting NOX2 Amplex Red fluorescence – cell-based, HEK293-NOX2, PMA-stimulated, NOX inhibitor project, primary screen (AID 1159). Further: test concentration not given here. To be noted: 45 min, higher = more signal, called active from +8 up or from −8 down.
The target in assay [19] is NADPH oxidase 4 (Homo sapiens) (UniProt Q9NPH5). Nature of the assay: compounds shifting NOX4 Amplex Red fluorescence – cell-based, HEK293-NOX4, tetracycline-induced, NOX inhibitor project, primary screen (AID 1160). To be noted: HEK293-NOX4, Amplex Red H2O2 fluorescence, 45 min; higher = more signal, called active from +8 up or from −8 down.
In assay [20] the target is NADPH oxidase 5 (Homo sapiens) (UniProt Q96PH1). Nature of the assay: compounds shifting NOX5 Amplex Red fluorescence – cell-based, HEK293-NOX5, NOX inhibitor project, primary screen (AID 1161). As to conditions: HEK293-NOX5, ionomycin, 45 min, higher = more signal.
Sequence of NADPH oxidase 5 (Homo sapiens) (Q96PH1 whole entry, looked up): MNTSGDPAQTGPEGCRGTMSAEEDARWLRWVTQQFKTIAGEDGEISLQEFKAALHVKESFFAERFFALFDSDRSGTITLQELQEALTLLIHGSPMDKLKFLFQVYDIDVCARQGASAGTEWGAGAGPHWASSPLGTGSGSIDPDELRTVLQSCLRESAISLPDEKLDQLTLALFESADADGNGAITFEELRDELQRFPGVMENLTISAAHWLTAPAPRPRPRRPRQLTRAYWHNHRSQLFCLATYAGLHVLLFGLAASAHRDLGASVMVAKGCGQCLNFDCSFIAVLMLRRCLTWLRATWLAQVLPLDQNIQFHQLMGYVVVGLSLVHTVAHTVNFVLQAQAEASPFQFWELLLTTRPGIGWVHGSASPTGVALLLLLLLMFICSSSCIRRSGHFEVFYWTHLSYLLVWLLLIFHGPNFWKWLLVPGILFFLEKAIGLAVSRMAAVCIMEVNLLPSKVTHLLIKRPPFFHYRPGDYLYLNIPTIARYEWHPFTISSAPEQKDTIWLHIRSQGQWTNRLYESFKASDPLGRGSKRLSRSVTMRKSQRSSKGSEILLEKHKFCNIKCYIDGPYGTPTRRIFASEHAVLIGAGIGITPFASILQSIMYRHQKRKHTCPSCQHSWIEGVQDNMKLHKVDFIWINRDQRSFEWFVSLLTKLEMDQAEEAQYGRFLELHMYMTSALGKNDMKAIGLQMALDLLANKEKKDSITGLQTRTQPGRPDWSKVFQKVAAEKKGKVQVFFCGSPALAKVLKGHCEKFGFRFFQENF

Sequence of Torsin-1A (Homo sapiens) (O14656 whole entry, looked up): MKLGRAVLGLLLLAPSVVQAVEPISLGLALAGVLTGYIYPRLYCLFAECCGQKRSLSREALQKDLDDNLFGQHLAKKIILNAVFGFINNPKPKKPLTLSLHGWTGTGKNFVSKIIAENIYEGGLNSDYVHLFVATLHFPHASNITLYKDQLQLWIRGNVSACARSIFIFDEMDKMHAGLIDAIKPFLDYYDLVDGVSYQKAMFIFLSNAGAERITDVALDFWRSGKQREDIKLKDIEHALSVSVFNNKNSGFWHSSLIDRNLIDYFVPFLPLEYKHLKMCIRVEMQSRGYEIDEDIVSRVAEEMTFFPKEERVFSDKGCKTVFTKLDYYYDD
Sequence of NADPH oxidase 2 (Homo sapiens) (P04839 whole entry, looked up): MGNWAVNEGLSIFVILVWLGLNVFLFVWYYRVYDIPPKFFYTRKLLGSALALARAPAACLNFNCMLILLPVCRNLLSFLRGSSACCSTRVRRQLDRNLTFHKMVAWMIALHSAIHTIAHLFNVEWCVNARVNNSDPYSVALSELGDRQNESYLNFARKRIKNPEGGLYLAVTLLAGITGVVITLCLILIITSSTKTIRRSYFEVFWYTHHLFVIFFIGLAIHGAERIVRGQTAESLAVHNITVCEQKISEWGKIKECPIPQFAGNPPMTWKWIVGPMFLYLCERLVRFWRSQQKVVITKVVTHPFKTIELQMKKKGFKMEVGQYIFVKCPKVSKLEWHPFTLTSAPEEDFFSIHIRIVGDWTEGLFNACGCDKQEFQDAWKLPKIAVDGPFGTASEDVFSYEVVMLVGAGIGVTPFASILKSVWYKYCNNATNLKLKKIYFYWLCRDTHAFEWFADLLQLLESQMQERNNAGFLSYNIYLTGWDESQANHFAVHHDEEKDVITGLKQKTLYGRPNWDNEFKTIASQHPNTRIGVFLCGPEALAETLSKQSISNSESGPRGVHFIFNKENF
Sequence of Streptavidin (Streptomyces avidinii) (P22629 whole entry, looked up): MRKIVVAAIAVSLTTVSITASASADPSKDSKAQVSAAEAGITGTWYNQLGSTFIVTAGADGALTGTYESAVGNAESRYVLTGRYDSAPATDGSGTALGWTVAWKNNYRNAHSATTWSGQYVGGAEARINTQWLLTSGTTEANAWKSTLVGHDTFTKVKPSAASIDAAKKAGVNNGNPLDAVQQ
Sequence of NADPH oxidase 4 (Homo sapiens) (Q9NPH5 whole entry, looked up): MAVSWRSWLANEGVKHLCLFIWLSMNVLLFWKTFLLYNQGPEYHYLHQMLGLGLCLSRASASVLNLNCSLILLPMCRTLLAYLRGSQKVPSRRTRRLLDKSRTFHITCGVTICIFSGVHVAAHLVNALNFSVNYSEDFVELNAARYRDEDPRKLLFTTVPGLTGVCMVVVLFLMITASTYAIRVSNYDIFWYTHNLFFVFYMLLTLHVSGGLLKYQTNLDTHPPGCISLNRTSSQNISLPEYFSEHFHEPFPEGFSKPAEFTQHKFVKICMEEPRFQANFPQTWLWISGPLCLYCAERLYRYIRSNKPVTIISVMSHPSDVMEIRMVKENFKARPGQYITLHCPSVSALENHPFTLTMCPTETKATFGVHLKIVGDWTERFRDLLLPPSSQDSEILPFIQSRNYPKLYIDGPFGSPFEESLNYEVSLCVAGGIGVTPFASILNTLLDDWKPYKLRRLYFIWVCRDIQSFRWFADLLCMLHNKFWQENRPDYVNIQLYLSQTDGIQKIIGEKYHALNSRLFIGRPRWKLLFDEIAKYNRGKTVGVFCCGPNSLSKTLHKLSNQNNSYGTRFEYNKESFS

As for `CCOC(=O)[C@H](Cc1ccccc1)NC(=O)CCC1CC(OC(=O)NCCc2ccc(F)cc2)CC2(CCCC(COC(=O)NCCC(C)C)O2)O1` (stereo not given in full), the composite z-score is 0.446 in assay [1]; 0.496 in [6]; -0.183 in [7]; 0.0817 in assay [8]; 0.34 in assay [9]; 1.68 in assay [10]. In [12], this compound gave a composite z-score of 0.145. In addition, the z-score in assay [2] was 0.0118 (inactive); in assay [3], -0.275 (inactive); in assay [4], 1.09 (inactive); in assay [5], 0.956 (inactive); in [11], -0.15 (inactive); in [13], -1.5 (inactive). In addition, the z-score was -0.302 (inactive) in assay [14]; 0.005 (inactive) in [15]; 0.0777 (inactive) in assay [16]; 0.429 in assay [17]; -0.0979 (inactive) in [18]; 0.397 (inactive) in assay [19]. Besides, the z-score in assay [20] came out at 0.7.
For the compound `COc1ccc(COC(=O)NN=C2C[C@@H](O)[C@@H](O)[C@@H]3[C@@H]4C(=O)N([C@@H](C)c5ccccc5)C(=O)[C@@H]4CC[C@H]23)cc1`, the composite z-score was 0.366 in assay [1]; 1.02 in [6]; 0.0667 in assay [7]; -0.982 in assay [8]; 0.106 in assay [9]; -0.983 in assay [10]. Further, in assay [12], the composite z-score came out at 0.751. The z-score is -1.71 (inactive) in [2]; -0.183 (inactive) in assay [3]; 1.79 (inactive) in [4]; -0.183 (inactive) in [5]; 0.486 (inactive) in [11]; 7.67 (inactive) in assay [13]. The z-score is 0.805 (inactive) in [14]; -0.0805 (inactive) in [15]; 0.501 (inactive) in assay [16]; -0.34 in [17]; 0.947 (inactive) in [18]; 0.672 (inactive) in assay [19]. For the same compound, in [20], the z-score is -0.419.
Take `O=C(NN=C1C[C@@H](O)[C@@H](O)[C@@H]2[C@@H]3C(=O)N(Cc4ccc5c(c4)OCO5)C(=O)[C@@H]3CC[C@@H]12)OCc1ccccc1`: the composite z-score in assay [1] is -0.0565; in assay [6], 0.485; in assay [7] it was -0.183; in [8] it was 0.234; in [9], -0.0136; in [10] it was -0.806. In addition, in assay [12], the composite z-score amounted to 0.184. Moreover, the z-score was -3.46 (inactive) in assay [2]; 0.156 (inactive) in [3]; 1.06 (inactive) in assay [4]; 0.0698 (inactive) in assay [5]; -0.989 (inactive) in [11]; 6.62 (inactive) in assay [13]. For the same compound, the z-score in assay [14] was -0.207 (inactive); in [15], 0.465 (inactive); in [16] it was -1.85 (inactive); in assay [17], -0.0564; in [18], -1.78 (inactive); in assay [19] it was -1.08 (inactive). Besides, the z-score in assay [20] is -1.39.
In the case of `C[C@H]1CC[C@@H](C(=O)O)N[C@@H]1c1ccc(C#Cc2ccccc2)cc1`, the composite z-score in assay [1] is 0.177; in assay [6], 2.04; in assay [7] it was -0.0403; in [8], 0.587; in [9], 0.439; in [10], 1.53. Moreover, the composite z-score in assay [12] is -0.101. Also, the z-score in [2] was -7 (inactive); in assay [3], 0.696 (inactive); in assay [4], 0.112 (inactive); in [5], -1.58 (inactive); in assay [11], -0.553 (inactive); in assay [13] it was 0.0311 (inactive). The z-score in assay [14] is -0.0838 (inactive); in [15], 0.26 (inactive); in assay [16] it was -0.267 (inactive); in assay [17] it was -0.895; in assay [18], -0.217 (inactive); in [19], 1.11 (inactive). The z-score in assay [20] is 1.93.
Regarding `CON=C(C)CCC(=O)OC[C@H]1O[C@H](C#Cc2ccccc2)C=C[C@@H]1Oc1ccc(C)cc1`, the composite z-score in assay [1] is 0.0488; in assay [6], 0.0457; in assay [7], -0.016; in assay [8], 0.552; in assay [9], -0.0451; in assay [10], 0.597. The composite z-score in [12] is -0.0141. The z-score in [2] was -1.85 (inactive); in assay [3] it was -0.0775 (inactive); in assay [4] it was 0.415 (inactive); in assay [5], 1.24 (inactive); in assay [11] it was -2.47 (inactive); in assay [13] it was 2.13 (inactive). For the same compound, the z-score in assay [14] was 0.277 (inactive); in assay [15], -0.73 (inactive); in [16] it was 0.073 (inactive); in [17], -0.57; in assay [18] it was -2.16 (inactive); in [19], -2.25 (inactive). Besides, the z-score in [20] is -0.0339.
For the compound `Cc1cc(C)c(-c2cc([C@H](C)ON=C[C@@H](C)[C@H](OCc3ccccc3)C(C)C)on2)c(C)c1`, the composite z-score in [1] is -0.18; in assay [6] it was 0.0366; in assay [7], -0.242; in assay [8] it was -0.477; in assay [9], -0.273; in assay [10], -0.16. In [12], this compound gave a composite z-score of -0.0501. Moreover, the z-score in [2] was -0.295 (inactive); in [3], 1.45 (inactive); in assay [4], 0.0944 (inactive); in [5], -0.549 (inactive); in assay [11], -0.3 (inactive); in [13] it was 0.859 (inactive). Further, the z-score in [14] was 0.541 (inactive); in [15], -0.831 (inactive); in assay [16], 0.195 (inactive); in assay [17], -0.408; in assay [18], -0.467 (inactive); in assay [19], -0.299 (inactive). The z-score in assay [20] is -0.45.
